# Measured values as given in PMC7862700, “An all-to-all approach to the identification of sequence-specific readers for epigenetic DNA modifications on cytosine”.
# Legend:
# Test in all cases: DAPPL (digital affinity profiling via proximity ligation, sequencing); 10 mM Tris-HCl pH 7.5, 50 mM NaCl, 1 mM DTT, 4% glycerol, room temperature, 30 min; GST-TFs on glutathione beads, 16-mer random dsDNA library, 0.1% formaldehyde crosslink after washing; high values mean tight binding
# Conditions in all cases: protein: recombinant; tags: N-terminal GST; dsDNA, one strand shown
# [1] = target: T1, FLI1 (Homo sapiens, UniProt Q01543 1-452)
# T1 sequence: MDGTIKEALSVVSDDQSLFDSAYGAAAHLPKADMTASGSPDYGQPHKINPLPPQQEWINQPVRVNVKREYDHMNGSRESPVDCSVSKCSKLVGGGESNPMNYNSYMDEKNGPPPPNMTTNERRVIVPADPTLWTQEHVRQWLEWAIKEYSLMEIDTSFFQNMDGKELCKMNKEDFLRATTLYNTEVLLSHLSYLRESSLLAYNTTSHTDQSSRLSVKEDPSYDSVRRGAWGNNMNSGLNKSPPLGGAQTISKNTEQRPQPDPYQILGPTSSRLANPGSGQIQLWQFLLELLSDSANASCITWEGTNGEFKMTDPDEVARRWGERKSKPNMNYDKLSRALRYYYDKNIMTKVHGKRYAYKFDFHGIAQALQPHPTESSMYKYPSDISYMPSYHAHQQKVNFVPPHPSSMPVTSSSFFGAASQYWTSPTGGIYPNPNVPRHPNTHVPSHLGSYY
# In short: (§1)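 After expression in yeast as GST fusions, human transcription factors were bound to glutathione beads, DNA-barcoded and mixed with a tag-only sample. The pools were incubated with 200 nmole of a 16-mer random double-stranded DNA library in Tris/NaCl/DTT/glycerol buffer (30 min, room temperature), washed and crosslinked with 0.1% formaldehyde. Proximity ligation with BsaI/T4 ligase ran for 1 h at 37 °C, before PCR amplification and sequencing on an Illumina NextSeq500. Binding signal is a hexamer's read frequency for a factor divided by its frequency for the tag-only sample.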
# [2] = target: T2, ELK1 (Homo sapiens, UniProt P19419 1-428)
# T2 sequence: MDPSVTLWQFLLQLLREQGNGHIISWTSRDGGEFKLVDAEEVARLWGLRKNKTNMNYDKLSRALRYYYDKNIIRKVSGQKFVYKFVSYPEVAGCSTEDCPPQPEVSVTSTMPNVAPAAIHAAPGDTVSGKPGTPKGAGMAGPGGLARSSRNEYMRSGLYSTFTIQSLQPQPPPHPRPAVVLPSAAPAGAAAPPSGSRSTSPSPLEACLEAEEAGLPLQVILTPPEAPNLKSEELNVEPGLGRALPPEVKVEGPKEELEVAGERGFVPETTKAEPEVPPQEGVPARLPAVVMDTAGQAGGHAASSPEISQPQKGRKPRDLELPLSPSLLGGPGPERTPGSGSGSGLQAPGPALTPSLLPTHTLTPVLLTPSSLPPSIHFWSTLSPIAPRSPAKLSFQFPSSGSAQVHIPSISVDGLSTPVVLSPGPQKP
# In short: as §1
# [3] = target: ELF1 (Homo sapiens, UniProt P32519 1-619)
# In short: as §1
# [4] = target: T3, EHF (Homo sapiens, UniProt Q9NZC4 1-300)
# T3 sequence: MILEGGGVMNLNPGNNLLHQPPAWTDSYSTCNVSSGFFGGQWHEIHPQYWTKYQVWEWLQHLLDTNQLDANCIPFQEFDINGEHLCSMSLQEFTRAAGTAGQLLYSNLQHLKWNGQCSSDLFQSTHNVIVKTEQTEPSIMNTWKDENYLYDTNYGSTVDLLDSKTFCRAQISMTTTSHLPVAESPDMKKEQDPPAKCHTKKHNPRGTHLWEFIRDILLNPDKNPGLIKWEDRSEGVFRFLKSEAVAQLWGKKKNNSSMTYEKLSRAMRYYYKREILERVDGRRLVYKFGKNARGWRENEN
# In short: as §1
# [5] = target: T4, ELK3 (Homo sapiens, UniProt P41970 1-407)
# T4 sequence: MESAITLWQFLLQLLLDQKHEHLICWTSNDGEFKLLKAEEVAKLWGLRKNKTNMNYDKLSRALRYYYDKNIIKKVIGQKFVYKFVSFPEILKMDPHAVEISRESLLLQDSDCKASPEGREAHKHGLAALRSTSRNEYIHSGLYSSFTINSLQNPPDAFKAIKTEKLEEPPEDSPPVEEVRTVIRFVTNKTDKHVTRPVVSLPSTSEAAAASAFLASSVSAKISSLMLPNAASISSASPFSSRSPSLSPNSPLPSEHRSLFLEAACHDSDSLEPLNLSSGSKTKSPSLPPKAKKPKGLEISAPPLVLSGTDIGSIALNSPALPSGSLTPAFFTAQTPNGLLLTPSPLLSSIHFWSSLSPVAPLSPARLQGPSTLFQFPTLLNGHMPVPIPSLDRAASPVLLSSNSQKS
# In short: as §1
# [6] = target: T5, FEV (Homo sapiens, UniProt Q99581 1-238)
# T5 sequence: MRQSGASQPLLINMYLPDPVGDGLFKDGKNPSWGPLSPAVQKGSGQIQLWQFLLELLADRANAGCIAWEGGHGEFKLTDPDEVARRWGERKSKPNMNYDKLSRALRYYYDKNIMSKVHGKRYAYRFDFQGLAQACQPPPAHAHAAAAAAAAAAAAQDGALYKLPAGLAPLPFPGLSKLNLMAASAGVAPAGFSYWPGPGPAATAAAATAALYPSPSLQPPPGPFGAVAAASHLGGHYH
# In short: as §1
# [7] = target: ETV5 (Homo sapiens, UniProt P41161 1-510)
# In short: as §1
# [8] = target: T6, SPIC (Homo sapiens, UniProt Q8N5J4 1-248)
# T6 sequence: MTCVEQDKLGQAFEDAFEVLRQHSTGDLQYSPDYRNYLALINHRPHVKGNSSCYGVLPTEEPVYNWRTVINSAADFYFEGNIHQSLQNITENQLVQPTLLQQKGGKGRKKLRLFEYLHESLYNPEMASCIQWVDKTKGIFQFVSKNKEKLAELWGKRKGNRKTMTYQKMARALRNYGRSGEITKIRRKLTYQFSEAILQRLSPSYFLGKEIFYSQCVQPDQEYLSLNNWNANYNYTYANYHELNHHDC
# In short: as §1
# [9] = target: ELF4 (Homo sapiens, UniProt Q99607 1-663)
# In short: as §1
# [10] = target: T7, ELK4 (Homo sapiens, UniProt P28324-2 1-405)
# T7 sequence: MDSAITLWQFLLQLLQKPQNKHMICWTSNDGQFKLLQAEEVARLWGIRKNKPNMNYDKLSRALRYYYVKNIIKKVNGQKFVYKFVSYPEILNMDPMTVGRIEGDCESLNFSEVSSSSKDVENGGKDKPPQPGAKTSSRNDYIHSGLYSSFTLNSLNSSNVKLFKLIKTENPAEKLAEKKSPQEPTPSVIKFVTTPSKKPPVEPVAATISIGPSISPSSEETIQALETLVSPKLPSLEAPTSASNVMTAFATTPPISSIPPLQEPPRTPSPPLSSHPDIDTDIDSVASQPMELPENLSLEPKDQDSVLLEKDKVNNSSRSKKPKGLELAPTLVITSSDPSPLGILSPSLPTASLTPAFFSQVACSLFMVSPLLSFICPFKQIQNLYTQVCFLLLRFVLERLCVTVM
# In short: as §1
# [11] = target: T8, ETV2 (Homo sapiens, UniProt O00321 1-342)
# T8 sequence: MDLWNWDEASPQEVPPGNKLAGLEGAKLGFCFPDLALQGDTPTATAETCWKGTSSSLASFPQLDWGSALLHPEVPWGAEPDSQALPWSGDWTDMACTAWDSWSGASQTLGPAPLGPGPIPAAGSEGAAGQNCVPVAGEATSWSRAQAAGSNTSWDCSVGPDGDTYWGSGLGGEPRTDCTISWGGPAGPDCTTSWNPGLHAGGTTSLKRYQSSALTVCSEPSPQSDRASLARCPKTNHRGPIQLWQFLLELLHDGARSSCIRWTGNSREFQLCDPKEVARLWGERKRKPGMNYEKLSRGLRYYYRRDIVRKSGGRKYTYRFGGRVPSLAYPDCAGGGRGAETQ
# In short: as §1
# [12] = target: T9, ELF3 (Homo sapiens, UniProt P78545 1-371)
# T9 sequence: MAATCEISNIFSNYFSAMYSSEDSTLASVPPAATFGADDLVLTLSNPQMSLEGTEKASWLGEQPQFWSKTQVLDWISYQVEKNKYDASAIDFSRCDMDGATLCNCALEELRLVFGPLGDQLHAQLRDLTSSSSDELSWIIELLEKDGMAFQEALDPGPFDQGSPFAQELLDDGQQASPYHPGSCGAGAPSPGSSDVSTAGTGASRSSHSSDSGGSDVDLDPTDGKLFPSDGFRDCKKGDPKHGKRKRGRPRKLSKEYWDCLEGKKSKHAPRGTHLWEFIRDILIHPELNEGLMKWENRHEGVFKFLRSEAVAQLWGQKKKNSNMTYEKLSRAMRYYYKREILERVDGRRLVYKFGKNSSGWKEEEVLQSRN
# In short: as §1
# [13] = target: ETV1 (Homo sapiens, UniProt P50549 1-477)
# In short: as §1
# [14] = target: T10, GABPA (Homo sapiens, UniProt Q06546 1-454)
# T10 sequence: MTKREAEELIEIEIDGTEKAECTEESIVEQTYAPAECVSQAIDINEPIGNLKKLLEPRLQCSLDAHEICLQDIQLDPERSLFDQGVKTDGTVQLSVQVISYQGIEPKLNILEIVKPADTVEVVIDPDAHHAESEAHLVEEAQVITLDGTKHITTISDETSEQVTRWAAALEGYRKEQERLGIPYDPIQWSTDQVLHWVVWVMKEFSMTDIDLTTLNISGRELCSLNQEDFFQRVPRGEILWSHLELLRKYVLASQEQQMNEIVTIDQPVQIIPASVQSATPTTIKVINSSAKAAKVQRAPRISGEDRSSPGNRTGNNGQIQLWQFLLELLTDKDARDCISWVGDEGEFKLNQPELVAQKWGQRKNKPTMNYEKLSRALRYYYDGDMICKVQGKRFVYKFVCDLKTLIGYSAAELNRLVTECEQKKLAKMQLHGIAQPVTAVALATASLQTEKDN
# In short: as §1
# [15] = target: T11, ERG (Homo sapiens, UniProt P11308 1-479)
# T11 sequence: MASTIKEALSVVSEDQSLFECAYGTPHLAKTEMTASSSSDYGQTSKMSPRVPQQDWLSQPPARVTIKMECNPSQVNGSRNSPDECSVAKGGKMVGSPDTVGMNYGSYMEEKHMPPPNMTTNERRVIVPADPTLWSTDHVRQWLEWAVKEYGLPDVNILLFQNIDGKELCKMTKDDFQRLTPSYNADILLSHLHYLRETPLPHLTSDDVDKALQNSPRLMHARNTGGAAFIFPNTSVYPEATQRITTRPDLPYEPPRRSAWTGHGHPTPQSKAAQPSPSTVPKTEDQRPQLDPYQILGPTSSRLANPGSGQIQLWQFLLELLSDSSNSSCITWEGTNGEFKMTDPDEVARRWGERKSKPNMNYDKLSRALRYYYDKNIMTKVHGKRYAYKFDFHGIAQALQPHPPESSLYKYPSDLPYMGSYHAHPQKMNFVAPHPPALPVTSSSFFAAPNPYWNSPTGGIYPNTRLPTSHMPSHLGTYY
# In short: as §1
# [16] = target: SPI1 (Homo sapiens, UniProt P17947 1-270)
# In short: as §1
# [17] = target: SPIB (Homo sapiens, UniProt Q01892 1-262)
# In short: as §1
# Sequence of ETV5 (P41161 whole entry): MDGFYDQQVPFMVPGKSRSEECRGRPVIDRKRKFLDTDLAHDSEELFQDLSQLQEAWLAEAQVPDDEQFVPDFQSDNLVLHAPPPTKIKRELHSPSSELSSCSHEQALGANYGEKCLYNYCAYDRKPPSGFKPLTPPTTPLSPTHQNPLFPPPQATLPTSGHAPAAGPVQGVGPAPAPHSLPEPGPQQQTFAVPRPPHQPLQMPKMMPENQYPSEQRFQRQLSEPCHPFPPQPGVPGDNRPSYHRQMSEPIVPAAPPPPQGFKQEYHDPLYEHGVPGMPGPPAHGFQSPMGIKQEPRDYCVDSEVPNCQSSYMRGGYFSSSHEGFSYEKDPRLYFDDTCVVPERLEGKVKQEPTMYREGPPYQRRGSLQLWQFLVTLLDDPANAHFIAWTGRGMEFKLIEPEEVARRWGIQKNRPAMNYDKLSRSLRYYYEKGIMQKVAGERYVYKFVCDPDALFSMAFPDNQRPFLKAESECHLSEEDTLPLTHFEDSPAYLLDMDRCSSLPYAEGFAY
# Sequence of ETV1 (P50549 whole entry): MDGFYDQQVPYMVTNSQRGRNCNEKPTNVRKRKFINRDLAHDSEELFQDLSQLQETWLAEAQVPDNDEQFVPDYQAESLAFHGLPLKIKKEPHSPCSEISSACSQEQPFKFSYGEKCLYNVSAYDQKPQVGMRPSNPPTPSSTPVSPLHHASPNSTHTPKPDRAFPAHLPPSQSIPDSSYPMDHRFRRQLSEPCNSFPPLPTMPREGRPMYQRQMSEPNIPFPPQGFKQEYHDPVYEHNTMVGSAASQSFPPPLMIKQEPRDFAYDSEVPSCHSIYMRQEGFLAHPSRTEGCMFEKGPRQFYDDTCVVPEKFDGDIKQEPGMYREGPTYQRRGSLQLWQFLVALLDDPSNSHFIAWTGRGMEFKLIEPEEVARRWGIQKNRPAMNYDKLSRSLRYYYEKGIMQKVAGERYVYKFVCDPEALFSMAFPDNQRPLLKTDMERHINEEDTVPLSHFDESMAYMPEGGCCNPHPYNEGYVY
# Sequence of ELF4 (Q99607 whole entry): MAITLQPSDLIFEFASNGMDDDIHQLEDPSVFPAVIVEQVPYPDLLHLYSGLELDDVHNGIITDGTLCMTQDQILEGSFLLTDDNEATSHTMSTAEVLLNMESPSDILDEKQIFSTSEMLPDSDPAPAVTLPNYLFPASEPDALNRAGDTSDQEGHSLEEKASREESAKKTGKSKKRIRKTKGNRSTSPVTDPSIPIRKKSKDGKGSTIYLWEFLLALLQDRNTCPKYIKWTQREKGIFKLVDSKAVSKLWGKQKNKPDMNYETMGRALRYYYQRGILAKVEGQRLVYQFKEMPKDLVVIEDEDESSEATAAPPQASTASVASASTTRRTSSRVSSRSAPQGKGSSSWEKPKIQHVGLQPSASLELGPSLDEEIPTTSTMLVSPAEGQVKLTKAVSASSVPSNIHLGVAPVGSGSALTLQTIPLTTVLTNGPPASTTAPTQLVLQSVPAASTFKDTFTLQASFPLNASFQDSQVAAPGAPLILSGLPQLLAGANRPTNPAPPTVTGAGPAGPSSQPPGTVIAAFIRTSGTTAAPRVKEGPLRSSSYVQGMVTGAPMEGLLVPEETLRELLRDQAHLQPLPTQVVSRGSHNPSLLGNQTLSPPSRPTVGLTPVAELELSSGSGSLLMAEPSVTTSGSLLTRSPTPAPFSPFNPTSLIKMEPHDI
# Sequence of ELF1 (P32519 whole entry): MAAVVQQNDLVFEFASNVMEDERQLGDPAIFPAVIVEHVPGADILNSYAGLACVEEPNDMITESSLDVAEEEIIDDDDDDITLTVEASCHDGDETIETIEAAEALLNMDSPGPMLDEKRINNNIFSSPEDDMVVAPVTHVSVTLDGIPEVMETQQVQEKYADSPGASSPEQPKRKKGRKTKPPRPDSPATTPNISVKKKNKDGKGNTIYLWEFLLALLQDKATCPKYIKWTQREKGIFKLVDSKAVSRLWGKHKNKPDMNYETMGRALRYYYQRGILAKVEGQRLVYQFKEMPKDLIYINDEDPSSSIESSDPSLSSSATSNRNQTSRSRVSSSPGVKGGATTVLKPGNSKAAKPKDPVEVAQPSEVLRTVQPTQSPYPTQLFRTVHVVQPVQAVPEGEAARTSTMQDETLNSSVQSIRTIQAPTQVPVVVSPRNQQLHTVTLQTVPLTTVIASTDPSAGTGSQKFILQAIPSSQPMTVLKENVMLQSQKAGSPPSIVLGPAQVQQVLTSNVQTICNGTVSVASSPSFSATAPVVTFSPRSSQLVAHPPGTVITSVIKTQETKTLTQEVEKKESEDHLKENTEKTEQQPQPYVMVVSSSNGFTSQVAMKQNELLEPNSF
# Sequence of SPIB (Q01892 whole entry): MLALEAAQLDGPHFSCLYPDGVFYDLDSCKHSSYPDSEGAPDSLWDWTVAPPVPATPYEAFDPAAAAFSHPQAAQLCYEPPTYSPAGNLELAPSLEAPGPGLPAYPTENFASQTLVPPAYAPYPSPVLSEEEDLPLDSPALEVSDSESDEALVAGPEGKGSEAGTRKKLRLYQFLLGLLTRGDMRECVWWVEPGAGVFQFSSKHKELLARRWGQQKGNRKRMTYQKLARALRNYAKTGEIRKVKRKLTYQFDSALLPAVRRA
Sequence,binding signal [1],binding signal [2],binding signal [3],binding signal [4],binding signal [5],binding signal [6],binding signal [7],binding signal [8],binding signal [9],binding signal [10],binding signal [11],binding signal [12],binding signal [13],binding signal [14],binding signal [15],binding signal [16],binding signal [17]
GCAATG,"1.05 fold enrichment (6-mer frequency, TF over GST control)","1.08 fold enrichment (6-mer frequency, TF over GST control)","1.08 fold enrichment (6-mer frequency, TF over GST control)","1.04 fold enrichment (6-mer frequency, TF over GST control)","1.03 fold enrichment (6-mer frequency, TF over GST control)","1.08 fold enrichment (6-mer frequency, TF over GST control)","1.09 fold enrichment (6-mer frequency, TF over GST control)","1.08 fold enrichment (6-mer frequency, TF over GST control)","1.04 fold enrichment (6-mer frequency, TF over GST control)","1.13 fold enrichment (6-mer frequency, TF over GST control)","1.07 fold enrichment (6-mer frequency, TF over GST control)","1.17 fold enrichment (6-mer frequency, TF over GST control)","1.06 fold enrichment (6-mer frequency, TF over GST control)",,,,
CCTGTG,"1.06 fold enrichment (6-mer frequency, TF over GST control)","1.24 fold enrichment (6-mer frequency, TF over GST control)","1.11 fold enrichment (6-mer frequency, TF over GST control)",,"1.01 fold enrichment (6-mer frequency, TF over GST control)","1.11 fold enrichment (6-mer frequency, TF over GST control)","1.07 fold enrichment (6-mer frequency, TF over GST control)","1.32 fold enrichment (6-mer frequency, TF over GST control)","1.11 fold enrichment (6-mer frequency, TF over GST control)","1.22 fold enrichment (6-mer frequency, TF over GST control)","1.11 fold enrichment (6-mer frequency, TF over GST control)","1 fold enrichment (6-mer frequency, TF over GST control)","1.12 fold enrichment (6-mer frequency, TF over GST control)","1.08 fold enrichment (6-mer frequency, TF over GST control)","1.21 fold enrichment (6-mer frequency, TF over GST control)","1.04 fold enrichment (6-mer frequency, TF over GST control)","1.18 fold enrichment (6-mer frequency, TF over GST control)"
